Measured values taken from the supplement of paper PMC11001985.
Values without a mark were called inactive.

compound: C#CCNC(=O)CCSSCCC(=O)NCCc1ccc(C=O)c(C=O)c1; assay: lysine labeling ratio R10:1 (500 µM / 50 µM probe), SILAC-ABPP in living cells; higher = lower intrinsic lysine reactivity toward the probe, active = 2 or less; details: HeLa; probe concentrations 500 vs 50 µM
In short: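 For each lysine, R is the median over forward and reverse replicates of the filtered median MS1 peptide ratio of high probe to low probe. The probe, an alkyne-tagged, disulfide-linked lysine probe, was given at 500 µM or 50 µM to living SILAC light and heavy HeLa cells in PBS at room temperature, with label swaps. Values are capped at 20.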

UniProt P08195, sequence (P08195 whole entry): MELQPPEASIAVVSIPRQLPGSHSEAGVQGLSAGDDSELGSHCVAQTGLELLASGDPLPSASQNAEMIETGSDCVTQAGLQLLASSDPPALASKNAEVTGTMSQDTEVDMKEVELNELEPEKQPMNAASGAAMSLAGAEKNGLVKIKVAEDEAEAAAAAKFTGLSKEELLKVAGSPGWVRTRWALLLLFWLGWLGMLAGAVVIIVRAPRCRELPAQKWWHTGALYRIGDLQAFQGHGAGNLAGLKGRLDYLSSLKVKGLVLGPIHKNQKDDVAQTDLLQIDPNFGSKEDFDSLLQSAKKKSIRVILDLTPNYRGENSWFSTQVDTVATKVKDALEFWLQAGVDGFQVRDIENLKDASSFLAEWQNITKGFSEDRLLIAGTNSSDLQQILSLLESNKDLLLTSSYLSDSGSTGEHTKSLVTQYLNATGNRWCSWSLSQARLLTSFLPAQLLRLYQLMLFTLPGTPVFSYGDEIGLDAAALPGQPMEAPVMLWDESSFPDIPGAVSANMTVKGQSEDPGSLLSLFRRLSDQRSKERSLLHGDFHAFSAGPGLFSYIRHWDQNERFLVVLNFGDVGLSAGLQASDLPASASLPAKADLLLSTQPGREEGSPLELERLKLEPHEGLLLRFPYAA
UniProt P09651, sequence (P09651 whole entry): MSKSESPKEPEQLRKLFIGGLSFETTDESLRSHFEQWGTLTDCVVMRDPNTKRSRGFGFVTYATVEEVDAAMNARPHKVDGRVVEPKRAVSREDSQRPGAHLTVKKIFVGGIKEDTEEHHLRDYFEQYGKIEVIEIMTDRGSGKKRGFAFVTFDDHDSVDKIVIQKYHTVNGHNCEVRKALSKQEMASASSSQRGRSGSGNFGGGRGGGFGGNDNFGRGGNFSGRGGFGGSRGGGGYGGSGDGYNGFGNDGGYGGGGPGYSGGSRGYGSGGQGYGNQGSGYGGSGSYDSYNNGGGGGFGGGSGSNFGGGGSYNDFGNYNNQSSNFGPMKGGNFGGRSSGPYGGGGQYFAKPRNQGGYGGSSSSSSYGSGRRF
UniProt Q14126, sequence (Q14126 whole entry): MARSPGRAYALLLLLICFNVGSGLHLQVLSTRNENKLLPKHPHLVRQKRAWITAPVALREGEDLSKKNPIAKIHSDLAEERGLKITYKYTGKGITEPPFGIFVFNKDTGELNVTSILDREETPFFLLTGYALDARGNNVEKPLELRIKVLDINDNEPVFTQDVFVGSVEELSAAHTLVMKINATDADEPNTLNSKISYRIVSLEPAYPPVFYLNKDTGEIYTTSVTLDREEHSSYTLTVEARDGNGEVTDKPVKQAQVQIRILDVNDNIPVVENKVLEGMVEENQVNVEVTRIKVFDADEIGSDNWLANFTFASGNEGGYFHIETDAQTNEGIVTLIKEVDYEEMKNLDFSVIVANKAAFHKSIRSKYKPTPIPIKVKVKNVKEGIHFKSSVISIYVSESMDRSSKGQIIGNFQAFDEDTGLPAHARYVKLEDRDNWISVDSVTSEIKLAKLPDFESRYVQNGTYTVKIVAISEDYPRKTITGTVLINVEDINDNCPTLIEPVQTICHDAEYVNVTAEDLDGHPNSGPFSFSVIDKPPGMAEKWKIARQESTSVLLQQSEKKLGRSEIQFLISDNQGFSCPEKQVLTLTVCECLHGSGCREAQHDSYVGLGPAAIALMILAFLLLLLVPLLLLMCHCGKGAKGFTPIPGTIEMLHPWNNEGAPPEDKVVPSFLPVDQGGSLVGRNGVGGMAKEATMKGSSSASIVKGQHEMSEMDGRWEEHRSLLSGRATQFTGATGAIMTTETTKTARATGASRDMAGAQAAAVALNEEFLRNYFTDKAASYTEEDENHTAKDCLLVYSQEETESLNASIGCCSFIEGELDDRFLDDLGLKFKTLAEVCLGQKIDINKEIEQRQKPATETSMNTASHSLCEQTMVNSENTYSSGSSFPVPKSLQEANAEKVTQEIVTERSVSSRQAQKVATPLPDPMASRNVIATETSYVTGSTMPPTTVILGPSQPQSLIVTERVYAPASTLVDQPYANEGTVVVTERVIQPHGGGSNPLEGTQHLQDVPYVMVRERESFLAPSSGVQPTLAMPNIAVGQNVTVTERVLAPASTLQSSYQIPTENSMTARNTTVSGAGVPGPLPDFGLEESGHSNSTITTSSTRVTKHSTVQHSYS
UniProt P21333, sequence (P21333 whole entry): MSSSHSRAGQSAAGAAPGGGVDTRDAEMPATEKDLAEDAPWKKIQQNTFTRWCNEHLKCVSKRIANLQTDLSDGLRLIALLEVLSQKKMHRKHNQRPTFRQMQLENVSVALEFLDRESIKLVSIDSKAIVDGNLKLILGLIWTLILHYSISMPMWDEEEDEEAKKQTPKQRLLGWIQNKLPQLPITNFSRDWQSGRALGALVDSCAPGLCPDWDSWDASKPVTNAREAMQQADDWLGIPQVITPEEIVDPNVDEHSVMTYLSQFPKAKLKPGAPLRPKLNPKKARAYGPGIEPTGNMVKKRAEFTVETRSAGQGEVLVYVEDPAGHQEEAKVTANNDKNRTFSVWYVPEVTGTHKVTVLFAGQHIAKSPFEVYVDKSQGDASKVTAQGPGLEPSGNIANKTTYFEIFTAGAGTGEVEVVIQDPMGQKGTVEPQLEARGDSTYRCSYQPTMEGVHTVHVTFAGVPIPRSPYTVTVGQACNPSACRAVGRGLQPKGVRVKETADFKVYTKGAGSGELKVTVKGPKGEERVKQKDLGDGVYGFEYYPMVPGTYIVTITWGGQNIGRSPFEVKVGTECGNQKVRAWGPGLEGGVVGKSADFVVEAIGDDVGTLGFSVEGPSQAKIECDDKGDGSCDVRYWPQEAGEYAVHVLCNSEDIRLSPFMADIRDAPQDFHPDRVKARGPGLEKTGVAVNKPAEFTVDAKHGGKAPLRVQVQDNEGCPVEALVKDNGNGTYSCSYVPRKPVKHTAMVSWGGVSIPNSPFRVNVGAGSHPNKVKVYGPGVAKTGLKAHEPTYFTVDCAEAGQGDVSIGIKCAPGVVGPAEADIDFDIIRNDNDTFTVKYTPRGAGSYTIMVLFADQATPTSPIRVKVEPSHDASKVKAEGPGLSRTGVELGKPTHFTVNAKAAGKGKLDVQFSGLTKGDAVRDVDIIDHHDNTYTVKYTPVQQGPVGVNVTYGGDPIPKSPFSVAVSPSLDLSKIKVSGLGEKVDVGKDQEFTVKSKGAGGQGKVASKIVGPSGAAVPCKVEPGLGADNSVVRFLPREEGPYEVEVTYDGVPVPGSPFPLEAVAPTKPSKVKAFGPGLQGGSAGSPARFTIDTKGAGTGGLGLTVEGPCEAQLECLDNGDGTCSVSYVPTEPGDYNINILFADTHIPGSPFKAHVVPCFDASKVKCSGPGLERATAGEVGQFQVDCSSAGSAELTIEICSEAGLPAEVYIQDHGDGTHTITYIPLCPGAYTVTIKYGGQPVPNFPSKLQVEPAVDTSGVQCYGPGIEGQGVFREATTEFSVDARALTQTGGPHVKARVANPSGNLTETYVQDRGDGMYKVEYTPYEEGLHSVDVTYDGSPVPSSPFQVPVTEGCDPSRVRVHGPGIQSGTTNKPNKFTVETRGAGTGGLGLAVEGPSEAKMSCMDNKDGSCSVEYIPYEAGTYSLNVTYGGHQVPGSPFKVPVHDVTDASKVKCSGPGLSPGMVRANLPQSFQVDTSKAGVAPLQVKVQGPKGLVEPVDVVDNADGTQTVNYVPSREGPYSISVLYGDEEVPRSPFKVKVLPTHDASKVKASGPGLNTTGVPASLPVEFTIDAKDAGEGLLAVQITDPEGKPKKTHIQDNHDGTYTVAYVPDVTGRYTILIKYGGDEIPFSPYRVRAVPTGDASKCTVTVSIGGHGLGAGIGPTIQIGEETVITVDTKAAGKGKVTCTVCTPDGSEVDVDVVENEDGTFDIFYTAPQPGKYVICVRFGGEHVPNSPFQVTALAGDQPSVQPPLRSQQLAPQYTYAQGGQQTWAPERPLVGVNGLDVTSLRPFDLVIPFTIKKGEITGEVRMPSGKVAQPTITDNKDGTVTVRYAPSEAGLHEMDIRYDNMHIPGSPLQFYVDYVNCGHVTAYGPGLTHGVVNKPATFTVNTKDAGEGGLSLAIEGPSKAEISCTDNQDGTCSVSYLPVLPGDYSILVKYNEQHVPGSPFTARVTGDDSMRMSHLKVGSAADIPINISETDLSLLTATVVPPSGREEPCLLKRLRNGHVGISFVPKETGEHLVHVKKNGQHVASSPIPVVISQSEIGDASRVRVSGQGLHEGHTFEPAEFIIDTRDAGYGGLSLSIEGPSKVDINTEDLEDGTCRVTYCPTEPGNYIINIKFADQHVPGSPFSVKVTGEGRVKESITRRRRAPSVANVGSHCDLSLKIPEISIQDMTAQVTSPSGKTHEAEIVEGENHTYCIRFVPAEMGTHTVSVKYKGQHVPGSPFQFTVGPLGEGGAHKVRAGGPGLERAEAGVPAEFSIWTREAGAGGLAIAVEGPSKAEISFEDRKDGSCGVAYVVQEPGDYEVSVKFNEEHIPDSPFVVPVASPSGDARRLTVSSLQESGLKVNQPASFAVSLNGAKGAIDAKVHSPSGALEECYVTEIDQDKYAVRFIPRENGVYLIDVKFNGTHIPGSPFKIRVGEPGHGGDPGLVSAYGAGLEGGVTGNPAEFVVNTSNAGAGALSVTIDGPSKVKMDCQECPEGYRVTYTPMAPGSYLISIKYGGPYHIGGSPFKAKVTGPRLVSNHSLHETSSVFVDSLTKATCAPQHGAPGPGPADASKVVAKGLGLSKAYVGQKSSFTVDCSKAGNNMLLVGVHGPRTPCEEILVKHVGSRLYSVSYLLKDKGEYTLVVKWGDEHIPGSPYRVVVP
UniProt P22087, sequence (P22087 whole entry): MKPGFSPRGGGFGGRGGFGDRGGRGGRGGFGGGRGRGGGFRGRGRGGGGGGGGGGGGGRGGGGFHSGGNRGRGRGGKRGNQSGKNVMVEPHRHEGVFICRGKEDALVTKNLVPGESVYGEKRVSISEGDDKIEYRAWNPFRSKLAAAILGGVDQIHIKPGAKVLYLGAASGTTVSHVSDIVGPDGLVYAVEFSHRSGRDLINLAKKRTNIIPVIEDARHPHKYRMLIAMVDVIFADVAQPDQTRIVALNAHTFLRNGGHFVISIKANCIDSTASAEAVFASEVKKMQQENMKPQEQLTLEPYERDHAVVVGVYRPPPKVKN

How did the “lysine labeling ratio R10:1” value turn out when “DSG2 (lysine site: K430) (UniProt Q14126)” was run?
The value was 6.01.

How did the “lysine labeling ratio R10:1” value turn out when “SURF4 (lysine site: K154) (UniProt O15260)” was run?
Its value is 4.16.

With “SAFB2 (lysine site: K829) (UniProt Q14151)” as the target, how does the “lysine labeling ratio R10:1” value read?
Its value is 1.92 (active).

How did the “lysine labeling ratio R10:1” value turn out when “LAMB1 (lysine site: K1492) (UniProt P07942)” was run?
Its value is 4.06.

With “DNAJA1 (lysine site: K144) (UniProt P31689)” as the target, how does the “lysine labeling ratio R10:1” value read?
The value was 2.55.

How did the “lysine labeling ratio R10:1” value turn out when “NCL (lysine site: K545) (UniProt P19338)” was run?
Its value is 3.2.

Which “lysine labeling ratio R10:1” value does the source give for “ACTN4 (lysine site: K331) (UniProt O43707)” here?
Its value is 1.71 (active).

How did the “lysine labeling ratio R10:1” value turn out when “FN1 (lysine site: K248) (UniProt P02751)” was run?
The value was 2.7.

“HNRNPA1 (lysine site: K350) (UniProt P09651)” was tested. Which “lysine labeling ratio R10:1” value did it give?
The value was 3.42.

With “IGF2R (lysine site: K1776) (UniProt P11717)” as the target, how does the “lysine labeling ratio R10:1” value read?
Its value is 2.48.

Which “lysine labeling ratio R10:1” value does the source give for “MYH9 (lysine site: K1648) (UniProt P35579)” here?
Its value is 1.22 (active).

With “FBL (lysine site: K131) (UniProt P22087)” as the target, how does the “lysine labeling ratio R10:1” value read?
Its value is 2.15.

Which “lysine labeling ratio R10:1” value does the source give for “CLTC (lysine site: K1516) (UniProt Q00610)” here?
Its value is 1.45 (active).

With “SPTAN1 (lysine site: K2187) (UniProt Q13813)” as the target, how does the “lysine labeling ratio R10:1” value read?
Its value is 5.14.

“PFN1 (lysine site: K54) (UniProt P07737)” was tested. Which “lysine labeling ratio R10:1” value did it give?
Its value is 3.31.

UniProt P08727 (lysine site: K398) was tested. Which “lysine labeling ratio R10:1” value did it give?
Its value is 2.38.

With “PPT1 (lysine site: K174) (UniProt P50897)” as the target, how does the “lysine labeling ratio R10:1” value read?
Its value is 1.29 (active).

With “SLC3A2 (lysine site: K298) (UniProt P08195)” as the target, how does the “lysine labeling ratio R10:1” value read?
The value was 6.33.

For UniProt P61088 (lysine site: K82), which “lysine labeling ratio R10:1” value is on record?
The value was 1.19 (active).

For “ECE1 (lysine site: K401) (UniProt P42892)”, which “lysine labeling ratio R10:1” value is on record?
Its value is 2.77.

With “MSLN (lysine site: K487) (UniProt Q13421)” as the target, how does the “lysine labeling ratio R10:1” value read?
The value was 6.18.

For “MSN (lysine site: K514) (UniProt P26038)”, which “lysine labeling ratio R10:1” value is on record?
The value was 3.78.

How did the “lysine labeling ratio R10:1” value turn out when “EPRS (lysine site: K666) (UniProt P07814)” was run?
The value was 0.985 (active).

How did the “lysine labeling ratio R10:1” value turn out when “TFPI (lysine site: K101) (UniProt P10646)” was run?
The value was 7.9.

How did the “lysine labeling ratio R10:1” value turn out when “VASN (lysine site: K333) (UniProt Q6EMK4)” was run?
Its value is 1.84 (active).

Which “lysine labeling ratio R10:1” value does the source give for “ST13 (lysine site: K230) (UniProt P50502)” here?
The value was 4.87.

For “LRP1 (lysine site: K2009) (UniProt Q07954)”, which “lysine labeling ratio R10:1” value is on record?
The value was 3.1.

“SLC3A2 (lysine site: K217) (UniProt P08195)” was tested. Which “lysine labeling ratio R10:1” value did it give?
The value was 7.33.

Which “lysine labeling ratio R10:1” value does the source give for “ATP6V0A1 (lysine site: K70) (UniProt Q93050)” here?
The value was 0.55 (active).

Which “lysine labeling ratio R10:1” value does the source give for “HEG1 (lysine site: K1178) (UniProt Q9ULI3)” here?
The value was 4.55.

For UniProt Q12884 (lysine site: K258), which “lysine labeling ratio R10:1” value is on record?
The value was 3.81.

How did the “lysine labeling ratio R10:1” value turn out when UniProt Q9Y5I4 (lysine site: K686) was run?
Its value is 5.99.

How did the “lysine labeling ratio R10:1” value turn out when UniProt P60866 (lysine site: K8) was run?
The value was 2.33.

Which “lysine labeling ratio R10:1” value does the source give for “FLNB (lysine site: K1584) (UniProt O75369)” here?
The value was 3.06.

Which “lysine labeling ratio R10:1” value does the source give for “EGFR (lysine site: K212) (UniProt P00533)” here?
The value was 2.63.

Which “lysine labeling ratio R10:1” value does the source give for “PTGFRN (lysine site: K435) (UniProt Q9P2B2)” here?
Its value is 5.47.

With “FLNA (lysine site: K1824) (UniProt P21333)” as the target, how does the “lysine labeling ratio R10:1” value read?
Its value is 5.16.

With UniProt Q15697 (lysine site: K143) as the target, how does the “lysine labeling ratio R10:1” value read?
Its value is 2.8.

“VCL (lysine site: K453) (UniProt P18206)” was tested. Which “lysine labeling ratio R10:1” value did it give?
Its value is 3.28.

With “WNT5A (lysine site: K348) (UniProt P41221)” as the target, how does the “lysine labeling ratio R10:1” value read?
Its value is 1.98 (active).
